# Assay results: ChEMBL document CHEMBL1961873, “Compounds: GSK PKIS; Assays: Nanosyn kinase panel” (2012)
# Assays:
# [1] = target: CDK3/Cyclin E (Homo sapiens) (UniProt P24864+Q00526); details: at 1 µM;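 note: each figure is a mean percent inhibition of the CDK3/cyclin E complex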
# [2] = target: Cyclin-dependent kinase 4 (Homo sapiens) (UniProt P11802); details: at 0.1 µM
# [3] = target: Cyclin-dependent kinase 4 (Homo sapiens) (UniProt P11802); details: at 1 µM
# [4] = target: Cyclin-dependent kinase 5 (Homo sapiens) (UniProt Q00535); details: at 0.1 µM
# [5] = target: Cyclin-dependent kinase 5 (Homo sapiens) (UniProt Q00535); details: at 1 µM
# [6] = target: Cyclin-dependent kinase 6 (Homo sapiens) (UniProt Q00534); details: at 0.1 µM
# [7] = target: Cyclin-dependent kinase 6 (Homo sapiens) (UniProt Q00534); details: at 1 µM
# [8] = target: Dual specificity protein kinase CLK2 (Homo sapiens) (UniProt P49760); details: at 0.1 µM
# [9] = target: Dual specificity protein kinase CLK2 (Homo sapiens) (UniProt P49760); details: at 1 µM
# [10] = target: Dual specificity protein kinase CLK3 (Homo sapiens) (UniProt P49761); details: at 0.1 µM
# [11] = target: Dual specificity protein kinase CLK3 (Homo sapiens) (UniProt P49761); details: at 1 µM
# [12] = target: Dual specificity tyrosine-phosphorylation-regulated kinase 1A (Homo sapiens) (UniProt Q13627); details: at 0.1 µM
# [13] = target: Dual specificity tyrosine-phosphorylation-regulated kinase 1A (Homo sapiens) (UniProt Q13627); details: at 1 µM
# [14] = target: Dual specificity tyrosine-phosphorylation-regulated kinase 1B (Homo sapiens) (UniProt Q9Y463); details: at 0.1 µM
# [15] = target: Dual specificity tyrosine-phosphorylation-regulated kinase 1B (Homo sapiens) (UniProt Q9Y463); details: at 1 µM
# [16] = target: T1, Dual specificity tyrosine-phosphorylation-regulated kinase 2 (Homo sapiens) (UniProt Q92630); details: at 0.1 µM
# T1 sequence (whole entry): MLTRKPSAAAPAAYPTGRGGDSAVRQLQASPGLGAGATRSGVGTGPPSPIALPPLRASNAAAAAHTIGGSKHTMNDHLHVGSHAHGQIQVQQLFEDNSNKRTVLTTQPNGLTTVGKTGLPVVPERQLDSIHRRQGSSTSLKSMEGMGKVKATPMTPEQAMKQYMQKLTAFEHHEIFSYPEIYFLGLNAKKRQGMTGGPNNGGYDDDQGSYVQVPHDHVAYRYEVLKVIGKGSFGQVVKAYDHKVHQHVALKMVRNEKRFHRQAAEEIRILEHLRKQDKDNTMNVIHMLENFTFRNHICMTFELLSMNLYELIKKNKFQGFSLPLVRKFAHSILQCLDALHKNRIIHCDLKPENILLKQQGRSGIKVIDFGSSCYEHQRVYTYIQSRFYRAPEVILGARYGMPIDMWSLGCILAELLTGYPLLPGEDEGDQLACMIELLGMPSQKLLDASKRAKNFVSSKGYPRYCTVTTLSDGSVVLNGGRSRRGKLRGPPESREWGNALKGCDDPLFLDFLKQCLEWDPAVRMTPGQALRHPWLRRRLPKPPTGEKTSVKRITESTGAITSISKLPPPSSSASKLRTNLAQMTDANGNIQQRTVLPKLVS
# [17] = target: T1, Dual specificity tyrosine-phosphorylation-regulated kinase 2 (Homo sapiens); details: at 1 µM
# [18] = target: Glycogen synthase kinase-3 alpha (Homo sapiens) (UniProt P49840); details: at 0.1 µM
# [19] = target: Glycogen synthase kinase-3 alpha (Homo sapiens) (UniProt P49840); details: at 1 µM
# [20] = target: Glycogen synthase kinase-3 beta (Homo sapiens) (UniProt P49841); details: at 0.1 µM;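 note: values are mean percent inhibition of GSK3B activity, from the GSK Published Kinase Inhibitor Set (PKIS) screening dataset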
# Chain of Glycogen synthase kinase-3 beta (Homo sapiens) (P49841 whole entry, looked up): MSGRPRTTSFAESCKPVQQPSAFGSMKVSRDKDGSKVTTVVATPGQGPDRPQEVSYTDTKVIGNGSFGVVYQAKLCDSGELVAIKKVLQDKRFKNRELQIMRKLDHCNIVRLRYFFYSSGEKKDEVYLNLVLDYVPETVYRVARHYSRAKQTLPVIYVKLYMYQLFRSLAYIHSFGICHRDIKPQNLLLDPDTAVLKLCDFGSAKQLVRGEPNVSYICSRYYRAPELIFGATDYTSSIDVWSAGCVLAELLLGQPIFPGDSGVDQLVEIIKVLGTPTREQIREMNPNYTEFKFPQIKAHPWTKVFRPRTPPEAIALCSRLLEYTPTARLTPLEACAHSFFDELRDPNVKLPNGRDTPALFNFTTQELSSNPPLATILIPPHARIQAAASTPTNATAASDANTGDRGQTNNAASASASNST
# Chain of Dual specificity tyrosine-phosphorylation-regulated kinase 1B (Homo sapiens) (Q9Y463 whole entry, looked up): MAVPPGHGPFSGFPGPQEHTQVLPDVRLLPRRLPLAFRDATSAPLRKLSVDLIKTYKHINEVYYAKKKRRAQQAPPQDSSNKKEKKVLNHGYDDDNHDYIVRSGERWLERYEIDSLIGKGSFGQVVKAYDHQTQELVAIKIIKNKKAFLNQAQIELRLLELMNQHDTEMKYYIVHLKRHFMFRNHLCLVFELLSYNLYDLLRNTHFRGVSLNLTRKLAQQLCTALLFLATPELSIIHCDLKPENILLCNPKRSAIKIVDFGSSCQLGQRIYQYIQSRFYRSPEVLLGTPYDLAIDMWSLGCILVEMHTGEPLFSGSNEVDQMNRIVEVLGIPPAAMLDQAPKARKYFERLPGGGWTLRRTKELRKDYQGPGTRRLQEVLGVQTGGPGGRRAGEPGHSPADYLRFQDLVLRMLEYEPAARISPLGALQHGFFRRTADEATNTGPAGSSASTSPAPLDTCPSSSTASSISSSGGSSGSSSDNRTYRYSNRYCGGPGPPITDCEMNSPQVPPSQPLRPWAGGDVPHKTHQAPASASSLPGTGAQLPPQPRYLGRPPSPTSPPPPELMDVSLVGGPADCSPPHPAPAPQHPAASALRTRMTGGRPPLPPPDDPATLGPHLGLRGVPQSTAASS
# Chain of Dual specificity protein kinase CLK3 (Homo sapiens) (P49761 whole entry, looked up): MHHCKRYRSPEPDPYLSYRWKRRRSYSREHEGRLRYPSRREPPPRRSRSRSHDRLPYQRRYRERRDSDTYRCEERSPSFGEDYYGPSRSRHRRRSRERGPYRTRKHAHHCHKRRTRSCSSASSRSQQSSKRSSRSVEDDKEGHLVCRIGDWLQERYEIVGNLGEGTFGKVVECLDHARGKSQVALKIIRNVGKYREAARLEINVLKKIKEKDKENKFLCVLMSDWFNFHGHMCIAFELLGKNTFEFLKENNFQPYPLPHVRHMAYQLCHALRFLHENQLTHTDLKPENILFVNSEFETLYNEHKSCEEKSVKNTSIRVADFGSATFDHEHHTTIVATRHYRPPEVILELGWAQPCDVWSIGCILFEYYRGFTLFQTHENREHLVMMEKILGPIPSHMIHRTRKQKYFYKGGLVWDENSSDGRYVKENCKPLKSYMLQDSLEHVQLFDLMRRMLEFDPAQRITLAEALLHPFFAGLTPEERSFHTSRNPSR
# Chain of Cyclin-dependent kinase 4 (Homo sapiens) (P11802 whole entry): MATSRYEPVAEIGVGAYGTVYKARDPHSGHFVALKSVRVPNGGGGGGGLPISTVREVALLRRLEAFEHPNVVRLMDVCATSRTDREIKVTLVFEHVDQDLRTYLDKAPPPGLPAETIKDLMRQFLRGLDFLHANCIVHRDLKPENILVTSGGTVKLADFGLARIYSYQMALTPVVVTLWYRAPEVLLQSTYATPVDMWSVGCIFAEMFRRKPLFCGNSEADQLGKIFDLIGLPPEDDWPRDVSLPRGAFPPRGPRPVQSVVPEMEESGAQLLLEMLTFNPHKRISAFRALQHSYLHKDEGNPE
# Chain of Cyclin-dependent kinase 6 (Homo sapiens) (Q00534 whole entry): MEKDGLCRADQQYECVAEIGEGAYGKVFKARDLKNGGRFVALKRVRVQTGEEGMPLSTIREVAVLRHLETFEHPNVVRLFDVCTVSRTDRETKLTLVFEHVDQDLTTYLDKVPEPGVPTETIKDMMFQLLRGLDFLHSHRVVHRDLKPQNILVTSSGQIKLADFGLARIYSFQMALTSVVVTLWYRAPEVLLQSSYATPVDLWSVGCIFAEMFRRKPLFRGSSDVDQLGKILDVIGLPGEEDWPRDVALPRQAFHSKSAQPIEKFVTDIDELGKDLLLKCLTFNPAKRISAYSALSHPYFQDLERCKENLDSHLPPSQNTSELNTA
# Chain of Cyclin-dependent kinase 5 (Homo sapiens) (Q00535 whole entry, looked up): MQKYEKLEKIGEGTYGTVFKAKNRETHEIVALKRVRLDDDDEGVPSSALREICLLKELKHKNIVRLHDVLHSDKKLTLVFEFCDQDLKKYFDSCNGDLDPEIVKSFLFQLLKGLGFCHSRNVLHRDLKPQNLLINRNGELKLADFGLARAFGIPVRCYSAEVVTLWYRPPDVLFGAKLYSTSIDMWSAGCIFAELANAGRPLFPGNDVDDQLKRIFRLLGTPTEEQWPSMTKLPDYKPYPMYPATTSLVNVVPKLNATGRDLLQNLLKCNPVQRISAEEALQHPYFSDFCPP
# Chain of CDK3/Cyclin E (Homo sapiens) (P24864 whole entry, looked up): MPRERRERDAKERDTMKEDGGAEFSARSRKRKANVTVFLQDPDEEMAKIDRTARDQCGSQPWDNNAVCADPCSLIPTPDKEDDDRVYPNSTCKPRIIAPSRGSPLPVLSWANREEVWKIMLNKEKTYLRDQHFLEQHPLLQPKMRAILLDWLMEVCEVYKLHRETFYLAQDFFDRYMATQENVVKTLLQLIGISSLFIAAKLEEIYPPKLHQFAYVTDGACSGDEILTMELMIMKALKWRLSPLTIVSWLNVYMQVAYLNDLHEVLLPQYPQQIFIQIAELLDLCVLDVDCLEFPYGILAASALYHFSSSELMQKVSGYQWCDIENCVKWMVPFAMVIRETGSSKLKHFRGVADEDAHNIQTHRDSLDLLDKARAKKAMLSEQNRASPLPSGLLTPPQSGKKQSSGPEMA
# Chain of CDK3/Cyclin E (Homo sapiens) (Q00526 whole entry, looked up): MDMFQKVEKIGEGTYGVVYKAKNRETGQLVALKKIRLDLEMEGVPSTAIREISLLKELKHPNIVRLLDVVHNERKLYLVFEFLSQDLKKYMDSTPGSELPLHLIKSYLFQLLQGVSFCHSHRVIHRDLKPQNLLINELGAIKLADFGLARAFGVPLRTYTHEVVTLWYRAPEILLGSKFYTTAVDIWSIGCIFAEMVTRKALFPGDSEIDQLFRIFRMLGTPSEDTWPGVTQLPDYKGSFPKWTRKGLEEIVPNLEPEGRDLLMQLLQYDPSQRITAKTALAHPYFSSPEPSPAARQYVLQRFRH
# Chain of Dual specificity protein kinase CLK2 (Homo sapiens) (P49760 whole entry, looked up): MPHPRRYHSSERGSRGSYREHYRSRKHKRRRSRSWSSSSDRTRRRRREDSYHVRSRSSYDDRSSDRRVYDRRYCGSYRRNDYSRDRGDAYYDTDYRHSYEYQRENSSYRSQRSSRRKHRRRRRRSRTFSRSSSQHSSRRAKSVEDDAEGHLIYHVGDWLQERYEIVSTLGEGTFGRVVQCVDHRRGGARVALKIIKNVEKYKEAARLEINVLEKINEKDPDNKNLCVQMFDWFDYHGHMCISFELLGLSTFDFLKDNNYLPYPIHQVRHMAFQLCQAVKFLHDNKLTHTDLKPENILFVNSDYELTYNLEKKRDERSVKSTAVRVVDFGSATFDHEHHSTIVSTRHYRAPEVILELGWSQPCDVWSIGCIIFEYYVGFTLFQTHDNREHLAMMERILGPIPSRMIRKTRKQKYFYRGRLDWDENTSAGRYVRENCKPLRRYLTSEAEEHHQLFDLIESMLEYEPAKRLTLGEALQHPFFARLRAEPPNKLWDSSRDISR
# Chain of Glycogen synthase kinase-3 alpha (Homo sapiens) (P49840 2-483 limits assumed): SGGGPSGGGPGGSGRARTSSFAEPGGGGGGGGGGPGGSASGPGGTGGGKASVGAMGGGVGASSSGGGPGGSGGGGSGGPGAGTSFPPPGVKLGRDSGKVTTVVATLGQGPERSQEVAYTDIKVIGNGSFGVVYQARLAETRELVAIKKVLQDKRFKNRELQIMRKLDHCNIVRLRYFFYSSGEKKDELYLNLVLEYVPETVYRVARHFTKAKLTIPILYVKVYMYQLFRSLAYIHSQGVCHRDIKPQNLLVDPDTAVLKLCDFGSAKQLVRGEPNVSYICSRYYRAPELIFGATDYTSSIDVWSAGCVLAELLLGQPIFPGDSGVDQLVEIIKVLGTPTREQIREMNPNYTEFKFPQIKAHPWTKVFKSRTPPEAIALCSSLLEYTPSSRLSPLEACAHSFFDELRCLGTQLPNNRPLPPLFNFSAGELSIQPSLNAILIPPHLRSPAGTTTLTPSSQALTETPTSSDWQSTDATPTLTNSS
Compound,inhibition [1] [%],inhibition [2] [%],inhibition [3] [%],inhibition [4] [%],inhibition [5] [%],inhibition [6] [%],inhibition [7] [%],inhibition [8] [%],inhibition [9] [%],inhibition [10] [%],inhibition [11] [%],inhibition [12] [%],inhibition [13] [%],inhibition [14] [%],inhibition [15] [%],inhibition [16] [%],inhibition [17] [%],inhibition [18] [%],inhibition [19] [%],inhibition [20] [%]
NS(=O)(=O)c1cccc(-c2ccc3c(NC(=O)C4CC4)n[nH]c3c2)c1,1.71,-1.17,1.45,0.87,1.78,-1.94,6.01,-0.55,-0.78,0.83,1.36,2.96,3.42,2.16,3.65,-1.18,-0.6,1.01,3.15,
Fc1cccc(COc2ccc(Nc3ncnc4sc(-c5cccs5)cc34)cc2Cl)c1,0.05,0.35,2.13,0.55,1.81,-0.81,0.5,1.58,1.69,0.66,-0.15,1.88,6.51,1.39,2.06,-1.01,1.17,1.69,6.14,1.97
COc1ccccc1Nc1ncc(-c2ccccc2)o1,-1.14,0.89,2.21,0.04,1.68,-0.22,-0.99,0.98,0.86,1.23,0.51,2.5,3.38,-1.91,-1.3,4.18,3.04,2.25,3.92,2.57
CC1=C(C(=O)Nc2ccc3[nH]ncc3c2)C(c2ccc3ccccc3c2)CC(=O)N1 (stereo not given),2.9,2.41,2.46,1.12,3.42,3.45,4.44,1.34,2.42,2.41,4.72,3.4,5.32,2.6,3.67,0.96,1.61,2.64,5.8,2.72
O=C(Nc1n[nH]c2nc(-c3ccco3)c(Br)cc12)C1CC1,2.69,2.78,8.19,0.87,3.63,-1.81,12.9,1.95,2.79,0.97,2.72,1.71,4.33,0.48,3.25,3.03,4.31,36.9,80.6,
Nc1nc(-c2ccccn2)c(-c2ccc3ncccc3n2)s1,0.5,3.41,4.48,1.28,2.86,6.73,7.75,-0.01,0.69,2.95,4.76,7.05,18.3,3.14,8.56,2.04,4.58,3.86,12.8,3.76
Cc1nn(C)c2cc(N(C)c3ccnc(Nc4cccc(S(N)(=O)=O)c4)n3)ccc12,-0.68,1.72,4.46,0.41,2.78,,-0.34,0.73,0.86,1.2,3.34,0.4,0.86,-1.86,-1.3,2.83,2.82,1.79,3.95,0.37
Cc1cc(O)cc(C)c1/C=C/c1cncc(-c2nn[nH]n2)c1,-2.12,-0.96,0,-3.06,-3.35,-6.34,-0.68,2.78,1.31,,-1.62,1.17,2.98,-1.94,-1.27,2.24,3.95,-2.04,3.03,-2.15
CS(=O)(=O)CCNCc1ccc(-c2ccc3ncnc(Nc4ccc(OCc5ccccc5)c(Cl)c4)c3c2)o1,-1.2,-0.14,4.1,2.15,3.8,-5.27,-2.22,2.2,1.75,0.36,-0.47,2.24,1.73,1.31,2.67,-0.23,1.41,1.58,4.24,2.15
N#Cc1c(NC(=O)c2cccc3ccccc23)sc2c1CCCC2,-0.77,3.82,6.92,1.3,5.67,,4.55,1.29,0.3,0.63,1.09,1.07,4.31,0.47,1.43,1.86,2.69,5.51,6.65,3.72
Cc1nnc(-c2ccc(C)c(-c3ccc(C(=O)Nc4cccc(C#N)c4)cc3)c2)o1,-0.82,0.95,0.68,0.65,1.71,1.26,3.14,1.15,-0.94,0.91,1.62,0.92,3.59,0.45,1.21,1.13,1.2,2.41,4.82,2.45
COC(=O)Nc1nc2cc(Oc3ccc(NC(=O)Nc4cccc(C(=O)O)c4)cc3)ccc2[nH]1,-0.13,-1.05,2.01,-1.87,-0.58,4.45,2.67,2.17,0.77,-3.22,0.74,-4.02,-1.76,-3.44,-1.48,0.41,-0.17,-2.54,1.82,-2.48
CCn1c(-c2nonc2N)nc2cncc(C(=O)N3CCNCC3)c21,0.54,2.78,3.57,0.79,1.06,-0.98,3.06,2.04,5.8,2.42,1.12,3.49,4.33,0.28,-0.73,4.35,7.99,2.98,2.61,1.93
